Results filed as inconclusive are left out. Where a call stands in place of a potency, no number is given. Activity calls are given as the source filed them. Calls follow the shape of the dose curve; as a rule, active = well fitted activation curve with a large enough effect in the repeat runs; inconclusive = weak or mixed curves; inactive = no such curve, though single readings can be large or run the other way.
Assay: qHTS assay for small molecules that induce genotoxicity in human embryonic kidney cells expressing luciferase-tagged ATAD5 (AID 651632); also: nearly all actives have a fitted effect of over 15% in size
Details: HEK293T ATAD5-luciferase induction, 16 h; series mostly up to 83.3 µM
Summary of the method: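 HEK293T cells carrying a luciferase reporter tagged to ATAD5 were exposed to compound or DMSO vehicle for 16 hr at 37C, 5% CO2. Amplite was added, and after 30 min at room temperature luciferase activity was read as a marker of ATAD5 induction.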
Potency is read from the fitted curve at half-maximal effect.

SMILES | Potency
C=C1CCC2CC1C2(C)C (centres undefined) | inactive
CN1CCCC(CC2c3ccccc3Sc3ccccc32)C1 (centres undefined) | inactive
CC(C)c1nc(CN(C)C(=O)N[C@H](C(=O)N[C@@H](Cc2ccccc2)C[C@H](O)[C@H](Cc2ccccc2)NC(=O)OCc2cncs2)C(C)C)cs1 | inactive
CC(C)(c1ccccc1)c1ccccc1 | inactive
CN1CCCC(n2nc(Cc3ccc(Cl)cc3)c3ccccc3c2=O)CC1 (centres undefined) | inactive
O=C(O)CCCCCCCCCCCBr | inactive
CCCCN1CCCC1C(=O)Nc1c(C)cc(C)cc1C (centres undefined) | inactive
Cc1ccccc1N=C(N)Nc1ccccc1C | inactive
CCOc1ccccc1O[C@H](c1ccccc1)[C@H]1CNCCO1 | inactive
CCOC(=O)c1ccc(C#Cc2ccc3c(c2)C(C)(C)CCS3)nc1 | inactive
C=C/C(C)=C/C/C=C(\C)CCC=C(C)C | inactive
CCOC(=O)C1=C(C)NC(C)=C(C(=O)OC)C1c1cccc(Cl)c1Cl (centres undefined) | inactive
Oc1cc2c(cc1O)[C@H]1c3ccc(O)c(O)c3OC[C@@]1(O)C2 | inactive
CN(C)CCC=C1c2ccccc2C=Cc2ccccc21 | inactive
CN(C(=O)CN(CCO)CC(=O)N(C)C(C)(C)Cc1ccccc1)C(C)(C)Cc1ccccc1 | inactive
CC(=O)c1ccc([N+](=O)[O-])cc1 | inactive
CCCCCCCCCCCCCCN(CCO)CCO | inactive
COc1cc(C(=O)NC2CCN(C)CC2)ccc1Nc1ncc2c(n1)N(C1CCCC1)CC(F)(F)C(=O)N2C | 1580 nM (active)
CC1=C(Br)C(=O)C(Br)=C/C1=C(/c1ccccc1S(=O)(=O)O)c1cc(Br)c(O)c(Br)c1C | inactive

Source: PubChem BioAssay (Tox21)
